Hits are enriched below; roughly 4.7% of the tested compounds scored in any of these assays.
TWEAK Fn14 block = inhibitors of TWEAK-Fn14 signaling, primary screen, luciferase reporter cells, uHTS | TWEAK-stimulated Fn14 reporter cells, luciferase luminescence, 8 h | inhibition, % at 10 µM | 360,000 compounds, 2% hits | AID 1159606, 2016; in the data active means inhibition above about 50%
HSF1 inh = HSF1 inhibitors in luciferase reporter cells, primary screen, cell-based, NIH3T3, luminescence | NIH3T3-HGL HSE-luciferase, MG132-induced, luminescence 8 h; active compounds read low | activity change, negative = inhibition, % at 7.5 µM (by protocol) | 300,000 compounds, 0.77% hits | AID 2098, 2009;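 active means more than half of replicate wells show activity change below -50%, luminescence cut by over half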;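 further: luciferase reports HSF-1 transcriptional activity via heat shock element; 0% = median of DMSO wells and -100% = zero luminescence signal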
HSP90 inh = HSP90 inhibitors, primary screen, cell lysate, luminescence | inhibition, % at 5.6 µM | 290,000 compounds, 0.91% hits | Rabbit reticulocyte lysate, luciferase refolding luminescence, 3 h | Heat shock protein HSP 90 (rabbit reticulocyte lysate; luciferase refolding);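 active means inhibition above the screen-wide mean plus 3 SD, computed separately per campaign, cut at about 16% in these data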;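 further: 0% = DMSO wells and 100% = 60 µM geldanamycin wells; inhibitors lower the luminescence because luciferase stays unfolded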
TROY signal inh = inhibitors of TROY-driven NF-kB signaling, primary screen, Q293 LMP1-TROYcd cells, NF-kB luciferase, uHTS; Q293 LMP1-TROYcd NF-kB luciferase reporter, 4 h; inhibition, % at 10 µM; 360,000 compounds, 0.98% hits; AID 1347056, 2019;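 active means compounds whose plate-normalised and pattern-corrected inhibition of the luciferase reporter signal at the single screening dose is 50% or more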
LMP1 NFkB inh = EBV LMP1-driven NF-kappaB luciferase reporter inhibitors, primary screen, cell-based, luminescence, single point; 350,000 compounds, 0.69% hits; inhibition, % at 12.5 µM; LMP1-induced NF-kappaB luciferase reporter cells; in the data active means inhibition above about 41%;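 further: 0% = neutral control wells and 100% = reference inhibitor control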
HSF1 activator = HSF-1 activators, primary screen, NIH3T3-HGL cells, MG132 stress, luminescence, single point; NIH3T3-HGL HSF-1 luciferase reporter, 8 h; 100% = twice DMSO control signal; activation, % at 9 µM; 300,000 compounds, 1.7% hits; AID 504408, 2011;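 active means mean replicate activation of at least 50% with a set share of replicates each reaching 50%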;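 further: 0% = median of the neutral control wells and 100% = twice that signal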
The depositor's hits bear a star; · = not tested or not shown.

SMILES	TWEAK Fn14 block	HSF1 inh	HSP90 inh	TROY signal inh	LMP1 NFkB inh	HSF1 activator
Cc1ccc(S(=O)(=O)N2C[C@H]3N(C(=O)OC(C)C)N(C(=O)OC(C)C)C[C@H](OC(=O)NCC4CCCCC4)[C@@]3(O)C2)cc1	38	·	·	13	4	·
CCc1c2c(nc3ccc(OC(=O)N4CCC(N5CCCCC5)CC4)cc13)-c1cc3c(c(=O)n1C2)COC(=O)[C@]3(O)CC	-5	2	·	57*	72*	5
Nc1nc2ccccc2n1S(=O)(=O)c1ccccc1	-9	·	·	7	·	·
O=C(NCc1ccc2c(c1)OCO2)c1cccc(F)c1	82*	-8	5	·	8	-2
COc1ccc(OC)c(NC(=O)Nc2cccnc2)c1	52*	·	-4	-13	-3	·
Cc1cc(N2CCCC2=O)cc(C)c1S(=O)(=O)Nc1c(C)nn(C)c1C	1	13	3	-17	49*	20
CC(O)(c1cccnc1)c1nc(-c2cccc3cccnc23)cs1 (stereo not given)	-56	·	·	-12	·	·
Cc1cc(C)nc(N2CCCC(C(=O)Nc3ccc4nc(C)c(C)nc4c3)C2)n1 (stereo not given)	0	25	-1	-8	0	57*
CC(C)C[C@H]1CNC(=S)N1C[C@H]1CCCN1C[C@H](CC(C)C)N1C[C@H](Cc2ccc(O)cc2)N(CC2CCCCC2)C1=S	31	·	·	26	·	·
COc1ccc(N(C)C(=O)Nc2ccc3c(c2)nnn3C)cc1	9	8	3	-4	4	5
CCOc1nc(SC(C(C)=O)C(=O)Nc2ccccc2)nc(N(C)C)n1 (stereo not given)	-13	34	-3	-46	-7	56*
CCc1ccc2c(F)cccc2n1	6	·	·	7	·	·
COc1ccc(/C=C2/CCCC(CN(C)C)C2=O)cc1 (stereo not given)	-19	·	·	-1	-34	·
N=c1c(S(=O)(=O)c2ccc(Br)cc2)cc2c(=O)n3ccccc3nc2n1C1CCCC1	16	24	4	-12	5	55*
COCCn1c(C)cc(C(=O)CSc2nnnn2C2CCCC2)c1C	75*	·	·	14	70*	·
COc1cccc(CNc2nc3cc(-c4ccccc4)sc3c(=O)n2C)c1OC	63*	·	·	29	·	·
CCOc1ccc(C(=O)Nc2nnn(CC)n2)cc1	16	13	16*	-25	-6	11
Cc1ccccc1CNC(=O)c1csc([C@@H]2C[C@H](O)[C@@H](CO)O2)n1	8	·	·	12	·	·
COc1ccc(C(=O)CSc2nc3ccccc3n2CC(=O)c2ccccc2)cc1	18	-5	2	3	-1	-5
CN(CC(=O)Nc1cccc(F)c1)CC(=O)Nc1cccc(S(=O)(=O)N(C)c2ccccc2)c1	21	·	·	12	1	·
CCn1c(-c2ccc(F)cc2)cnc1SCC(=O)N1CCc2ccccc21	·	41	-3	·	·	70*
Cc1ccc(C(=O)/C=C/Nc2cccc([N+](=O)[O-])c2)o1	-15	22	1	-8	-24	59*
CCCCCc1c(-c2ccc(OC)cc2)ncn1CCc1ccccc1OC	49	·	·	42	·	·
Cc1cccc(NC(=O)c2ccc(Cl)nc2)n1	-3	4	2	-8	-2	12
O=[N+]([O-])c1cccc(C(=Nc2ccc(Cl)cc2)NO)c1	24	12	2	-7	-3	-2
SMILES	TWEAK Fn14 block	HSF1 inh	HSP90 inh	TROY signal inh	LMP1 NFkB inh	HSF1 activator
COc1cc(/C=N\Nc2nc3ccccc3[nH]2)cc(OC)c1OC	62*	346	2	51*	15	437*
Cc1ccc(C(=O)Nc2nnc(C3CCCCC3)s2)o1	17	37	5	-42	-8	68*
O=C(OCc1csc(-c2ccccc2)n1)C1=NN(c2ccccc2)C(=O)CC1	1	·	·	-23	-9	·
O=C(NCCc1c[nH]c2ccccc12)C1CCC(Cn2c(=S)[nH]c3ccccc3c2=O)CC1 (stereo not given)	62*	10	2	29	2	22
COc1cc(/C=N/Nc2snc(SC)c2C#N)cc(OC)c1OC	92*	9	1	·	-13	5
CC(C)C1N=C(c2ccc3c(c2)OCO3)CC(c2ccccc2O)N1 (stereo not given)	25	71	0	-23	-1	75*
O=C(Nc1ccccc1Cl)c1cc(S(=O)(=O)N2CCCC(C(=O)O)C2)ccc1F (stereo not given)	88*	-4	-3	6	-1	4
CSc1cccc(NC(=O)CN(C)S(=O)(=O)c2ccccc2)c1	-21	21	1	-1	-5	67*
Cc1ccc(S(=O)c2snnc2C)cc1 (stereo not given)	7	-3	4	-12	-1	-16
O=[N+]([O-])c1ccc(S(=O)(=O)c2cccc(C(F)(F)F)c2)nc1	-3	-95*	·	62*	76*	-95
O=C1NC[C@H](CCCCN2CCN(CCc3ccc(O)cc3)C(=O)C2=O)N(CCc2ccc(O)cc2)C1=O	7	·	·	-13	·	·
CCc1ccc2c(c1)C(c1ccc([N+](=O)[O-])cc1)=NNC(c1ccc(F)cc1)=N2	-4	42	1	-42	-29	59*
COc1cc(C2C(C#N)=C(N)N(N(C)C)C3=C2C(=O)CC(C)(C)C3)ccc1O (stereo not given)	6	-76*	-3	2	-11	-80
Cc1cccc(C)c1NC(=O)C(c1ccccc1)N1CCN(c2ccc(F)cc2)CC1 (stereo not given)	-12	·	·	18	·	·
COc1cc(CNc2ccc3[nH]c(=O)[nH]c3c2)ccc1OCc1ccc(Cl)cc1	34	58	-7	-7	-21	83*
NC(=O)c1c(-c2ccc(Cl)cc2Cl)csc1NC(=O)Cc1ccccc1	76*	4	-2	20	11	8
COc1ccc(S(=O)(=O)Nc2cc(Sc3ncn[nH]3)c(O)c3ccccc23)cc1	·	·	76*	·	·	·
O=C1[C@H]2[C@@H](c3ccccc3)N[C@]3(CCCN(Cc4ccc(C(F)(F)F)cc4)C3=O)[C@H]2C(=O)N1Cc1ccccc1	33	·	·	11	6	·
O=C(Nc1cccc(Br)c1)c1ccc(OC2CSC2)cc1	·	40	2	·	·	51*
CC1(C(=O)NS(=O)(=O)c2ccccc2Cl)CCN1C(=O)Cc1ccc(Cl)cc1Cl (stereo not given)	-5	·	·	0	·	·
O=C(NCCn1cc(SCC(=O)N2CCOCC2)c2ccccc21)c1ccccc1	22	-7	7	16	-11	-16
Cc1ccc(O)c(NC(=O)c2cc(-c3cccs3)on2)c1	-18	66	-2	-14	-13	75*
O=C1CCCCC1Nc1ccc(Br)cc1 (stereo not given)	-24	·	·	4	5	·
